A selection: hits, their analogues and other compounds. The true share with any hit is near 12%.
Lmaj promast: reduces viability of Leishmania major promastigotes; 200,000 compounds, 9% hits; resazurin fluorescence viability; inhibition, % at 10 µM; AID 1063; in the data active = inhibition above about 50%;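 also: promastigotes grown with compound for 44 hours at 28 °C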
WT yeast gro inh: growth inhibition of WT yeast, mitochondrial fusion screen; 190,000 compounds, 2.1% hits; mitochondrial fusion phenotypic screen, WT strain; AID 1362; inhibition, % at 10 µM; in the data active = inhibition above about 58%; tested in S. cerevisiae
Cl transport mod: modulators of human KCC2 chloride dependent transport; 190,000 compounds, 2.2% hits; KCC2 cells, thallium flux FluoZin-2 fluorescence; B-score of Tl+ flux slope (higher = more flux/activation; lower = inhibition) at 10 µM; Q9H2X9;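 active = thallium flux slope and its plate-corrected score both differing from the plate sample mean at a set confidence after two filtering rounds, in either direction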;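 also: slope of fluorescence scaled to starting intensity during 10 to 20 s after thallium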
ROMK primary: modulators of human ROMK potassium channel. Tet-inducible ROMK, thallium flux fluorescence; actives lie on both sides. B-score at 10 µM. 130,000 compounds, 2% hits. AID 1918;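 active = signal ratio slope over the read window, or its plate-corrected B-score, at least 3 SD from the plate mean, either direction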;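 also: B-score of the F/F0 ratio slope over 7 to 12 s after thallium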
Target sequence (P48048 whole entry, looked up): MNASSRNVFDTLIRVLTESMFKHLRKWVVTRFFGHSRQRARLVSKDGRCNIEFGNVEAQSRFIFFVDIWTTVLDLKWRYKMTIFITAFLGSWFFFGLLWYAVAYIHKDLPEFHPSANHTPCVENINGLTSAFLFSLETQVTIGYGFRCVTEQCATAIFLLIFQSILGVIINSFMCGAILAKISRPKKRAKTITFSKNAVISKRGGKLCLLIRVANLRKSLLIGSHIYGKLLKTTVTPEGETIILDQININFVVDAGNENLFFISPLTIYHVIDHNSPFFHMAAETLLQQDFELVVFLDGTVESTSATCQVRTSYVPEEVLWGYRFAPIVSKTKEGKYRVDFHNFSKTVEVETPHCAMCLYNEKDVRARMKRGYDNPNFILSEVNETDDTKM
Insulin prom up: MIN6 insulin promoter up-regulation | z-score at 5 µM | 190,000 compounds, 0.3% hits | AID 1625 | MIN6 insulin promoter-GFP reporter, high-content imaging; hits give high values;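 active = z-score above 3 at 5 µM with at least 500 cells counted in the well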
INS promoter inh: TRM-6 insulin promoter activity inhibition; TRM-6 cells (human fetal islet line), insulin promoter-eGFP reporter, imaging; reporter expression induced with tamoxifen; inhibition, % at 2 µM; 130,000 compounds, 0.9% hits;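 active = inhibition above the mean plus 3 SD, with well images judged a real hit on visual review, cut at about 60% in these data, passing the limit was not always enough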
Of the large screens only hits and unclear results are named; the others gave an inactive call.

COc1ccc(O)c(/C=N/NC(=O)c2ccc(CSc3nc(C)cc(C)n3)cc2)c1	Lmaj promast 99 (no result: Insulin prom up)
CSc1nc2cc(Oc3cccc(Cl)c3Cl)c(Cl)cc2[nH]1	WT yeast gro inh 85 (no result: Lmaj promast, ROMK primary, INS promoter inh)
CCN1CC=C2C(C#N)=C(N)C(C#N)(C#N)C(c3cc(Cl)ccc3Cl)C2C1 (stereo not given)	Lmaj promast 65, ROMK primary -4.8 (no result: Insulin prom up, INS promoter inh)
COC(CNC(=O)Cc1c(C)nc2c(-c3ccccc3)c(C)nn2c1C)OC	none (no result: INS promoter inh)
COCc1cc(C)nc(SCC(=O)Nc2cc3c(cc2C#N)OCO3)c1C#N	none (no result: WT yeast gro inh, Cl transport mod)
CCOC(=O)C(NCc1ccco1)(NC(=O)c1ccc(OC)cc1)C(F)(F)F (stereo not given)	none (no result: ROMK primary, Insulin prom up)
CC(C)CNC(=O)c1cccc(NC(=O)CSc2ccc(Cl)cc2)c1	none
COc1ccc(/C=C2\SC(=O)NC2=S)cc1OC	Cl transport mod 12 (no result: ROMK primary)
COC(=O)c1ccccc1OCCCCN1CC(C)OC(C)C1 (stereo not given)	Lmaj promast 88 (no result: ROMK primary)
Cc1cc(C)c2[nH]c(=S)cc(C)c2c1	Cl transport mod 31 (no result: INS promoter inh)
O=C(Cn1cnc([N+](=O)[O-])n1)N/N=C/c1ccccc1O	Lmaj promast 100 (no result: ROMK primary, Insulin prom up)
CCc1nccn1Cc1cc(C=O)ccc1OC	none (no result: INS promoter inh)
Cn1c(N)c(C(=O)COC(=O)C2CCCN2C(=O)c2cccs2)c(=O)n(C)c1=O (stereo not given)	INS promoter inh inconclusive
Cc1ccc(N(CC(=O)NCC2CCCO2)C(=O)CCC(=O)Nc2ccccn2)cc1C (stereo not given)	none (no result: ROMK primary, Insulin prom up)
COC(=O)Oc1ccc(/C=C/C(=O)OC(C)C)cc1OC(=O)OC	Lmaj promast 80 (no result: ROMK primary, Insulin prom up, INS promoter inh)
Cc1cc(Cl)c(S(=O)(=O)N2CCCCCC2)cc1OCC(N)=O	Lmaj promast 67.3 (no result: ROMK primary)
COCCn1c(=NC(=O)c2ccc(S(=O)(=O)N3CCc4ccccc4C3)cc2)sc2cc(S(N)(=O)=O)ccc21	Lmaj promast 99
O=C(Nc1nnc(SCc2ccc(Cl)cc2)s1)C1CC(=O)N(Cc2ccccc2)C1 (stereo not given)	none (no result: ROMK primary, Insulin prom up)
O=[N+]([O-])/C=C/c1cn(Cc2ccc(F)cc2)c2ccccc12	Lmaj promast 99 (no result: WT yeast gro inh, ROMK primary, Insulin prom up)
COc1cccc(NC(=O)N2CCN(c3cccc(C)c3C)CC2)c1	Lmaj promast 81 (no result: ROMK primary)
O=c1c2ccccc2c(-c2ccccc2)nn1-c1cc(Cl)ccc1[N+](=O)[O-]	none (no result: INS promoter inh)
Cc1ccc(NC(=O)CSc2cccc[n+]2[O-])c([N+](=O)[O-])c1	none (no result: INS promoter inh)
CCCCCn1nc(C)c(/C=N\NC(=O)c2cc(C)oc2C)c1C	INS promoter inh 85 (no result: ROMK primary)
O=C(CCc1nc2ccccc2c(=O)[nH]1)OCc1ccc(-c2ccccc2)cc1	Lmaj promast 93
Cc1ccc(C2c3sc(=O)[nH]c3SC3C(=O)NC(=O)C32)cc1 (stereo not given)	Cl transport mod -6.8
O=C(NCCCn1ccnc1)c1cc2c(s1)CCCCC2	Lmaj promast 60 (no result: ROMK primary)
COc1ccc(OC)c(S(=O)(=O)Nc2c(C)cccc2C)c1	none
COc1cccc(-n2ccnc2SCC(=O)Nc2nccs2)c1	none (no result: ROMK primary)
CN(C)c1ccc(NC(=O)Nc2csc3ccccc23)cc1	none (no result: Lmaj promast, WT yeast gro inh, INS promoter inh)
O=C(CCNc1ccc(F)cc1)c1cccc([N+](=O)[O-])c1	Lmaj promast 97 (no result: Cl transport mod, ROMK primary)
Cc1csc(NC(=O)c2cc3c(s2)CCCC3)n1	Lmaj promast 96.1 (no result: ROMK primary)
C=CCc1cc(C=O)cc(OC)c1OCc1c(Cl)cccc1Cl	Lmaj promast 79.2 (no result: ROMK primary)
CCOc1cc(C(=O)Nc2ccc(F)cc2)cc(Br)c1OC	none (no result: ROMK primary)
CCc1ccc(NC(=S)NNC(=O)c2ccccc2OC(F)F)cc1	Cl transport mod 18 (no result: ROMK primary)
Cc1cc(Cl)ccc1NC(=S)NCCCO	none
COc1ccc(/C=C2\SC(=S)NC2=O)cc1OS(=O)(=O)c1ccc(NC(C)=O)cc1	none
CC1=C(C(=O)NCc2ccc3c(c2)OCO3)C2(CCC(C)CC2)OC1=O (stereo not given)	none (no result: ROMK primary, INS promoter inh)
COc1ccc(C(=O)/C=C/C(=O)N(Cc2ccc(F)cc2)C(C(=O)NC2CCCCC2)c2ccncc2)c(O)c1 (stereo not given)	Lmaj promast 71
COc1ccccc1NC(=O)CSc1nnc(Cc2cccn2C)n1CCc1ccccc1	none (no result: ROMK primary, INS promoter inh)
CN1/C(=N\O)c2cccc3cccc1c23	none (no result: Cl transport mod)
N#C/C(=C/c1ccc(Sc2nc3ccccc3[nH]2)o1)c1cccc(F)c1	INS promoter inh 72.2
COc1ccccc1NS(=O)(=O)c1cccc(C(=O)NN)c1	none (no result: ROMK primary)
COc1ccccc1NC(=O)N1CCC(C(=O)c2ccc(F)cc2)CC1	none (no result: INS promoter inh)
COc1cccc(-c2nc(CS(=O)(=O)CC(=O)NCCCN3CCc4ccccc4C3)c(C)o2)c1	Cl transport mod -3.9 (no result: ROMK primary)

High-throughput results deposited in PubChem BioAssay by several laboratories.
